Screening results: PubChem, several laboratories
In the library only some 2.9% were active in any assay of this set; here they are far more common.
Hck Nef HTS: inhibitors of Nef-activated human Hck kinase, primary screen, biochemical, Z-Lyte FRET, 384-well, Hck-YEEI; 220,000 tested, 0.68% active; inhibition, % at 20 µM; Tyrosine-protein kinase HCK (Homo sapiens), P08631; Recombinant Hck-YEEI plus Nef, Z-Lyte FRET kinase assay; AID 463187, 2010;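 active = Hck-Nef kinase inhibition above about 50%, limit read from the data; inactive = inhibition below that limit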;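 also: 0% = DMSO with Hck plus Nef and 100% = Hck alone without Nef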
Mcl-1 Bim block: inhibitors of Bim peptide binding to Mcl-1, primary screen, biochemical, bead-based flow cytometry, multiplex | Bim peptide-Mcl-1 binding | 190,000 tested, 0.1% active | Induced myeloid leukemia cell differentiation protein Mcl-1 (Homo sapiens), Q07820 | inhibition, % at 10 µM | AID 1009, 2008; in the data active = inhibition above about 40%;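 also: 0% = no compound tracer wells and 100% = peptide blocker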
Target sequence (Q07820 whole entry, looked up): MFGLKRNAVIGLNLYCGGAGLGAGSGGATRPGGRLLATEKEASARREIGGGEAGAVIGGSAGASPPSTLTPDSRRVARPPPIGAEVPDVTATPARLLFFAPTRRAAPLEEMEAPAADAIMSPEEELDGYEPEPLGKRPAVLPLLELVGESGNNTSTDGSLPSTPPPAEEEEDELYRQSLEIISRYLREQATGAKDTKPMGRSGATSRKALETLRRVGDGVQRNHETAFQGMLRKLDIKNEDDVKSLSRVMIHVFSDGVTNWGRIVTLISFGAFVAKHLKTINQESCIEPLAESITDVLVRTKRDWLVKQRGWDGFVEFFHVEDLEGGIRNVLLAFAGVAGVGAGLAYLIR
Pf gametocyte: late stage P. falciparum gametocyte viability inhibitors, primary screen, ATP luminescence, HTS; P. falciparum stage V gametocytes, 24 h; inhibition, % at 10.9 µM; 150,000 tested, 0.065% active;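 active = inhibition above the mean plus 3 SD of compounds within the control limits, set per campaign, cut at about 38% in these data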;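 also: 0% = DMSO wells and 100% = medium only without gametocytes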
14-3-3 Bad PPI: inhibitors of 14-3-3 zeta/Bad binding, primary screen, biochemical, TR-FRET, bovine 14-3-3 zeta. TR-FRET 14-3-3zeta/Dy647-pBad peptide displacement, 1 h. 14-3-3 protein zeta/delta (Bos taurus), P63103. inhibition, % at 21.7 µM. 220,000 tested, 0.71% active. AID 781, 2007;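 active = inhibition above about 70%, limit read from the data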;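 also: 0% = full 14-3-3 plus peptide FRET controls and 100% = background without 14-3-3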
Target sequence (P63103 whole entry, looked up): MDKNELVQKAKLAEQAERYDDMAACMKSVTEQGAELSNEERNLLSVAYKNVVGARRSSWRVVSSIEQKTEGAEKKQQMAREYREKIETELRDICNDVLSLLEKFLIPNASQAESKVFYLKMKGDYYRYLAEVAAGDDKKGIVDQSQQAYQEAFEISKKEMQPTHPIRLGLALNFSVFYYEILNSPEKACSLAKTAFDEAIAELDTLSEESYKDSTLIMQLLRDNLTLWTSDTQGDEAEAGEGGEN
Mcl1 Bid PPI: Mcl-1/Bid binding inhibitors, primary screen, biochemical, TR-FRET, 1536-well; 220,000 tested, 0.97% active; Induced myeloid leukemia cell differentiation protein Mcl-1 (Homo sapiens), Q07820; AID 1021, 2008; TR-FRET Mcl-1/Bid-Dy647 peptide binding; inhibition, % at 21.7 µM;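 active = compounds that cut the binding signal by more than half at the single screening dose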;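 also: His-tagged Mcl-1 with europium anti-His antibody binding Bid BH3 peptide; 0% = Mcl-1 plus peptide wells and 100% = peptide-only wells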
Mcl1-Noxa inh: Mcl-1/Noxa binding inhibitors, primary screen, biochemical, TR-FRET, 1536-well | TR-FRET Mcl-1/Noxa peptide binding, 2 h | 220,000 tested, 1.5% active | Induced myeloid leukemia cell differentiation protein Mcl-1 (Homo sapiens), Q07820 | inhibition, % at 21.7 µM;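 active = compounds that cut the protein-peptide binding signal by more than 50% relative to plate controls in a single-dose test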;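 also: His-tagged Mcl-1 with rhodamine Noxa BH3 peptide and terbium anti-His antibody; 0% = Mcl-1 plus Noxa peptide wells and 100% = peptide-only wells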
Starred values were filed as active, the others as inactive; . = no result given; [ ] = remark or other dose.

SMILES | Hck Nef HTS | Mcl-1 Bim block | Pf gametocyte | 14-3-3 Bad PPI | Mcl1 Bid PPI | Mcl1-Noxa inh
CCOC(=O)Nc1sc(=S)n(C)c1C | 1 | -3 | . | 84* | -31 | 17
CCOC(=O)C1CCCN(CC(=O)NC2CC2)C1 (centres undefined) | . | -9 | . | 77* | 40 | 27
Cc1ccccc1N1CCN(Cc2c[nH]c3ccccc23)CC1 | -19 | -134 | . | 71* | 14 | 5
CC(=O)Oc1ccc(-c2csc(Nc3ccc(S(N)(=O)=O)cc3)n2)cc1 | 22 | 0 | -12 | 1 | -36 | 13
COc1ccc(N2CCN(C(c3cc(OC)ccc3OC)c3nnnn3CC3CCCO3)CC2)cc1 (centres undefined) | 6 | -1 | 12 | 51 | 15 | 60*
CC(C)=NNc1cc([N+](=O)[O-])cc2c1C(=O)N(C)S2=O (centres undefined) | 17 | -2 | . | -1 | -34 | 8
COCCn1nnnc1CN1CCOCC1 | 1 | 1 | -24 | 75* | 29 | 34
COCCNc1oc(/C=C/c2ccccc2)nc1C#N | 67* | . | 1 | 1 | -33 | -22
COc1ccc(-c2cc(-c3nnc(COC(=O)CC4CCCC4)o3)c3ccccc3n2)cc1OC | 2 | 8 | -36 | -6 | -3 | 15
CCCCNC(=O)CCC(=O)Nc1ccc2nc(N3CCCCC3)cc(C)c2c1 | 69* | 0 | -5 | 5 | -7 | 9
CC(=O)N1CCc2c(sc(NC(=O)c3ccc([N+](=O)[O-])o3)c2C#N)C1 | 7 | -5 | -24 | 5 | -33 | 53*
COC/C=C/C1=CC2=CC(=O)C(C)(OC(=O)c3cnc4ccccc4n3)C(=O)C2=CN1Cc1ccc(OC)cc1 (centres undefined) | 35 | . | . | -3 | -37 | 57*
O=C(COc1cccc(F)c1)Nc1ccc2[nH]c(=O)[nH]c2c1 | 29 | 2 | 23 | -11 | -43 | -5
COc1ccc(-c2coc3cc(O)cc(O)c3c2=O)cc1 | 2 | -3 | . | 1 | 6 | 6
Cc1cccc(N=Cc2[nH]c3ccc(Br)c(Cl)c3c2O)c1 | 9 | -3 | -10 | 49 | 24 | 62*
O=C(OCC(=O)N1CCN(c2ccccc2)CC1)C1=COCCO1 | 0 | -1 | 3 | -16 | -10 | 9
C=CCNc1nc(-c2ccc(O)c(C(N)=O)c2)cs1 | 0 | 0 | -6 | 76* | -26 | 35
CCCCC1C(=O)N(c2ccccc2)N(c2ccccc2)C1=O | 14 | 5 | . | -3 | 56* | 26
COc1ccccc1-c1c(C)oc2c(CN3CCN(C)CC3)c(O)ccc2c1=O | -2 | -6 | 3 | 11 | 2 | -21
Nc1ccc(-c2cc(N)n(-c3ccccc3)n2)cc1 | 1 | -3 | . | 81* | -4 | 34
COc1ccc(CNc2ncnc3c2[nH]c2cc(OC)c(OC)cc23)cc1 | 13 | . | 7 | -6 | -17 | 52*
Cc1ccc([N+](=O)[O-])cc1-c1ccc(/C=N/NC(=O)c2cc3c(ccc4ccccc43)o2)o1 | -23 | 0 | . | 85*[fluorescence artefact?] | -13 | 6
Oc1cc2c(cc1O)C1c3ccc(O)c(O)c3OCC1(O)C2 (centres undefined) | -164 | 8 | . | 27 | -65 | 82*
O=C(c1ccncc1)N1CCN(c2cccc(C(F)(F)F)c2)CC1 | 0 | 0 | . | -9 | -24 | 57*
CCC(=O)Nc1ccc2nc(SCC(=O)N3CCCC3)sc2c1 | 0 | -1 | . | -3 | -17 | 2
SMILES | Hck Nef HTS | Mcl-1 Bim block | Pf gametocyte | 14-3-3 Bad PPI | Mcl1 Bid PPI | Mcl1-Noxa inh
N#Cc1nc(/C=C/c2ccccc2)oc1NCCCN1CCOCC1 | 54* | . | 2 | 5 | -47 | 16
C=CCn1c(-c2cccs2)nc2ccccc21 | 2 | -2 | -3 | 3 | 10 | 0
O=C(NC(=S)Nc1c(F)cc(F)cc1Br)c1ccc2c(c1)OCCO2 | 2 | -1 | 6 | -15 | -22 | 12
CN(Cc1ccno1)C(=O)CC1C(=O)NCCN1CC(c1ccccc1)c1ccccc1 (centres undefined) | 3 | -1 | -44 | -7 | -33 | 16
CCCCN(CCCC)CC1OCc2ccccc2CO1 | 0 | -2 | 0 | 33 | -6 | -6
Cc1[nH]n(-c2ncc(-c3ccc(Cl)cc3)s2)c(=O)c1C(c1ccc(Cl)cc1)C(C#N)C#N (centres undefined) | 29 | 1 | . | -23 | 51* | 92*
CN(C)S(=O)(=O)N1CCN(c2cccc(Cl)c2)CC1 | -1 | 9 | 5 | -20 | -8 | 55*
CC(C)CN(CCNC(=O)CN1C(=O)CSc2ccc(S(=O)(=O)N3CCOCC3)cc21)CC(C)C | 24 | 1 | . | -9 | -4 | 4
COCc1cc(C)nc(Nc2ccccc2OC)c1C#N | . | . | 21 | . | . | .
NS(=O)(=O)c1ccc(-c2ccc(/C=C3\C(=O)Nc4cc(Cl)ccc43)o2)cc1 | 7 | 7 | 8 | 75* | 11 | 63*
O=C(NCc1ccccc1)c1ccc(CS(=O)(=O)Cc2ccccc2F)o1 | 14 | 0 | 8 | -10 | -15 | -9
CC(=O)Nc1ccc(/C=N/NC(=O)c2cc(-c3ccco3)nc3ccccc23)cc1 | 15 | . | 7 | -11 | -21 | 15
N#CC1=C(O)C(c2ccccc2)n2c1nc(=O)c1ccccc12 (centres undefined) | 3 | 1 | . | 90* | 7 | 0
N#C/C(=C(/O)COC(=O)CCc1ccc(S(=O)(=O)N2CCOCC2)cc1)c1nc2ccccc2[nH]1 | 7 | 3 | -4 | -7 | -24 | 62*
Cc1ccc(CC(=O)NCCCn2ccnc2)cc1 | 23 | 0 | . | -3 | -14 | 2
O=C(O)CCc1ccc(-c2ccc(Cl)cc2)n1Cc1ccco1 | -6 | -4 | . | 3 | -12 | 11
O=c1oc2cc([N+](=O)[O-])ccc2nc1/C=C(\O)c1cccc(Br)c1 | 20 | . | -48 | -4 | -37 | -16
CN1CC(c2ccccc2)Oc2ccccc2C1=S (centres undefined) | . | . | 12 | . | . | .
COc1ccc(CC(=O)OCC(=O)NCc2ccccc2Cl)cc1 | 16 | 0 | -11 | -3 | -20 | 13
COc1ccc(-n2c(=S)[nH]c3cc(C(=O)NCc4ccco4)ccc3c2=O)cc1OC | 5 | 0 | 23 | 6 | -30 | 23
CN1CCN(C2=C(Cl)C(=O)N(C3CCCCC3)C2=O)CC1 | 1 | -1 | 19 | 6 | -42 | 4
